Assay results published in PubChem BioAssay (Tox21).
Records with an inconclusive call do not appear. Where a call stands in place of a potency, no number is given. A structure can be active in one record and inactive in another. Calls of active or inactive are those of the source. Unless noted, calls follow the shape of the dose curve; as a rule, active = well fitted curve in the direction sought with a large enough effect in the repeat runs; inconclusive = weak or mixed curves; inactive = no such curve, though single readings can be large; an effect the other way counts as inactive or inconclusive.

Experiments:
[1] = qHTS assay to identify small molecule antagonists of the androgen receptor (AR) signaling pathway using the MDA cell line in the presence of 0.5 nM R1881 - cell viability counter screen (AID 1259242); also: nearly all actives have a fitted effect of over 45% in size; also: potency is read from the fitted curve at half-maximal effect
Outline: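 Live-cell protease fluorescence, CellTiter-Fluor, 30 min at 37C. Cells: MDA-kb2, 3,000/well, preincubated 5 hr. Compounds plus 0.5 nM R1881 final, 16 hr, 37C, 0% CO2.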

[2] = qHTS assay to identify small molecule phospholipidosis (PLD) inducers (AID 1259344; active = well fitted curve in the direction sought with a large enough effect; an effect the other way counts as inactive or inconclusive)
Outline: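 After 4 h attachment on collagen I, HepG2 cells were dosed with compound alongside LipidTOX Red, kept 24 h at 37 C, fixed, and imaged for lamellar phospholipid pits.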

[3] = qHTS assay to identify small molecule HDAC inhibitors (AID 1259364);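 also: wild-type HCT-116 cells with endogenous class I/II HDAC activity; top concentration of the series differs between compounds; nearly all actives have a fitted effect of over 45% in size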
Outline: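 HCT-116 (wild type), 1,500 cells/well, overnight; compound 2 hr 37C 5% CO2; HDAC-Glo I/II reagent 30 min RT; luminescence readout.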

[4] = qHTS assay to identify small molecule HDAC inhibitors - cell viability counter screen (AID 1259365); also: nearly all actives have a fitted effect of over 50% in size; also: potency is read from the fitted curve at half-maximal effect
Outline: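 Cytotoxicity was gauged in wild-type HCT-116 cells after a brief 2hr treatment with DMSO-dissolved compounds at 37C and 5% CO2, using CellTiter-Glo luminescence developed for 30min at room temperature.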

[5] = qHTS assay to identify small molecule antagonists of the sonic hedgehog signaling (Shh) pathway - cell viability counter screen (AID 1259367); also: nearly all actives have a fitted effect of over 55% in size; also: potency is read from the fitted curve at half-maximal effect
Outline: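 Conditioned medium drove Shh signaling in 3T3 Gli1-Luc cells exposed to compounds at 37C and 5% CO2. Viability was determined from CellTiter-Fluor fluorescence, with reagent incubated 1 hr after 23 hr of treatment.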

[6] = qHTS assay to identify small molecule agonists of the sonic hedgehog signaling (Shh) pathway (AID 1259368; calls by dose curve;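 also: NIH/3T3-derived 3T3Gli1-Luc cells carrying a stable Gli1-driven firefly luciferase reporter; series mostly up to about 92 µM; nearly all actives have a fitted effect of over 15% in size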)
Outline: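 Read-out: firefly luciferase luminescence from a Gli1 response element reporter stably integrated in NIH/3T3-derived 3T3Gli1-Luc cells, measured 30 min at room temperature after reagent addition. Compound exposure lasted 24 hr at 37 C, 5% CO2.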

[7] = qHTS assay to identify small molecule antagonists of the sonic hedgehog signaling (Shh) pathway (AID 1259369; calls by dose curve; also: nearly all actives have a fitted effect of over 45% in size; also: potency is read from the fitted curve at half-maximal effect)
Outline: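 Luminescence readout: firefly Luc under Gli1 response element in 3T3Gli1-Luc cells (NIH/3T3 clone). Antagonist mode, stimulation by conditioned medium; compound exposure 24hr at 37 C, 5% CO2.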

[8] = biological target: Estrogen receptor beta (Homo sapiens) (UniProt Q92731); test: qHTS assay to identify small molecule agonists of the estrogen receptor beta (ER-beta) signaling pathway (AID 1259377; active = well fitted activation curve with a large enough effect in the signal ratio in the repeat runs, not every such curve was filed as active; the % refers to the signal ratio)
Outline: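 Measured by fluorescence intensity from a B/G FRET beta-lactamase substrate (2 h, room temperature) in ER-beta-UAS-bla HEK293T cells treated with DMSO-dissolved compounds for 16 hr at 37C and 5% CO2.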

[9] = qHTS assay to identify small molecule agonists of the androgen receptor (AR) signaling pathway in the presence of an antagonist - cell viability counter screen (AID 1259379); also: nearly all actives have a fitted effect of over 25% in size; also: potency is read from the fitted curve at half-maximal effect
Outline: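 Viability counter screen: CellTiter-Fluor fluorescence, measured in the same wells as the luciferase read-out. MDA-kb2 cells, 3,000/well, with nilutamide at 3.0uM final and compounds at 15 concentrations, 16 hr at 37C, 0% CO2.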

[10] = qHTS assay to identify small molecule agonists of the estrogen receptor beta (ER-beta) signaling pathway - cell viability counter screen (AID 1259380); also: nearly all actives have a fitted effect of over 30% in size; also: potency is read from the fitted curve at half-maximal effect
Outline: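 Luminescence read-out (CellTiter-Glo, 30 min, room temp) taken in the same wells as the beta-lactamase reporter assay; ER-beta-UAS-bla HEK293T cells exposed to DMSO-dissolved compounds for 16 hr at 37C in 2% charcoal-stripped FBS medium.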

[11] = qHTS assay to identify small molecule antagonists of the estrogen receptor beta (ER-beta) signaling pathway - cell viability counter screen (AID 1259382); also: nearly all actives have a fitted effect of over 55% in size; also: potency is read from the fitted curve at half-maximal effect
Outline: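 Luminescent ATP read-out (CellTiter-Glo, 30 min, RT) taken in the same wells as the bla reporter assay. HEK293T ER-beta-UAS-bla cells in 2% charcoal-stripped FBS were exposed to compounds with 1nM E2 for 16 hr at 37C.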

[12] = qHTS assay to identify small molecule agonists or antagonists of the thyroid stimulating hormone receptor (TSHR) signaling pathway - wild type cell line counter screen (AID 1259384; calls by dose curve)
Outline: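 Wild-type HEK293 cells were plated 18 h at 37 C/5% CO2, pin-dosed with compound plus Ro20-1724 medium, held 30 min at room temperature, then given cAMP-d2 and anti-cAMP-cryptate; fluorescence was read after 1 h. Fifteen concentrations, triplicate.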

[13] = biological target: Thyrotropin receptor (Homo sapiens) (UniProt P16473); test: qHTS assay to identify small molecule antagonists of the thyroid stimulating hormone receptor (TSHR) signaling pathway (AID 1259385; calls by dose curve; also: nearly all actives have a fitted effect of over 20% in size; also: potency is read from the fitted curve at half-maximal effect)
Outline: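 TSHR-HEK293 cells were plated and held 18 h at 37C/5% CO2, then given compound plus Ro20-1724 and stimulated with TSH at 1.5 ng/mL final. After 30 min at room temperature, cAMP was detected with cAMP-d2/anti-cAMP-cryptate (1 h) by fluorescence.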

[14] = qHTS assay to identify small molecule agonists of the sonic hedgehog signaling (Shh) pathway - cell viability counter screen (AID 1259366); also: nearly all actives have a fitted effect of over 50% in size; also: potency is read from the fitted curve at half-maximal effect
Outline: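 Stable Gli1-Luc NIH/3T3 clone, 2,000 cells/well. Compound exposure 24hr at 37C. Read-out: CellTiter-Fluor fluorescence.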

[15] = biological target: Estrogen receptor (Homo sapiens) (UniProt P03372); test: qHTS assay to identify small molecule antagonists of the estrogen receptor alpha (ER-alpha) signaling pathway using the BG1 cell line in the presence of 0.1 nM 17-beta-estradiol (AID 1259244); also: nearly all actives have a fitted effect of over 50% in size; also: potency is read from the fitted curve at half-maximal effect
Outline: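 Luminescence after ONE-Glo (30 min, room temperature) measured ERE-luciferase activity in VM7Luc4E2 cells treated 22 h with compound and 0.1 nM final 17beta-estradiol as stimulator.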

[16] = biological target: Estrogen receptor (Homo sapiens) (UniProt P03372); test: qHTS assay to identify small molecule agonists of the estrogen receptor alpha (ER-alpha) signaling pathway in the presence of an antagonist (AID 1259383; calls by dose curve; also: top concentration of the series differs between compounds; nearly all actives have a fitted effect of over 15% in size)
Outline: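 Luciferase luminescence (ONE-Glo, 30min at room temperature) measured in VM7Luc4E2 cells after 22hr compound exposure at 15 concentrations, with 10.0nM ICI-182,780 final present; cells express endogenous ER-alpha and carry four EREs upstream of luciferase.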

[17] = biological target: Estrogen receptor beta (Homo sapiens) (UniProt Q92731); test: qHTS assay to identify small molecule antagonists of the estrogen receptor beta (ER-beta) signaling pathway (AID 1259378; active = well fitted inhibition curve with a large enough effect in the signal ratio in the repeat runs, not every such curve was filed as active; the % refers to the signal ratio; also: potency is read from the fitted curve at half-maximal effect)
Outline: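 ER-beta-UAS-bla HEK293T (GripTite) cells in 2% charcoal-stripped FBS medium were preincubated 6 hr at 37C, dosed with compound, then stimulated with 1 nM E2 (final) for 16 hr; beta-lactamase reporter read by B/G FRET fluorescence after 2 hr substrate loading.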

[18] = biological target: Androgen receptor (Homo sapiens) (UniProt P10275); test: qHTS assay to identify small molecule antagonists of the androgen receptor (AR) signaling pathway using the MDA cell line in the presence of 0.5 nM R1881 (AID 1259243); also: potency is read from the fitted curve at half-maximal effect; nearly all actives have a fitted effect of over 50% in size
Outline: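 MDA-kb2, MMTV-luc (AR/GR elements); 3,000 cells/well; cpd + 0.5 nM R1881 final; 16 hr 37C, 0% CO2; ONE-Glo 30 min RT; luminescence.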

[19] = biological target: Androgen receptor (Homo sapiens) (UniProt P10275); test: qHTS assay to identify small molecule agonists of the androgen receptor (AR) signaling pathway in the presence of an antagonist (AID 1259381; calls by dose curve; also: nearly all actives have a fitted effect of over 15% in size; also: potency is read from the fitted curve at half-maximal effect)
Outline: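 Luciferase read-out (ONE-Glo, 30min room temperature) in MDA-kb2 MMTV-reporter cells; agonist mode run in presence of AR antagonist nilutamide, 3.0uM final. Compounds tested as 15-point series, 16hr exposure at 37C, 0% CO2.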

Sequence of Thyrotropin receptor (Homo sapiens) (P16473 whole entry, looked up): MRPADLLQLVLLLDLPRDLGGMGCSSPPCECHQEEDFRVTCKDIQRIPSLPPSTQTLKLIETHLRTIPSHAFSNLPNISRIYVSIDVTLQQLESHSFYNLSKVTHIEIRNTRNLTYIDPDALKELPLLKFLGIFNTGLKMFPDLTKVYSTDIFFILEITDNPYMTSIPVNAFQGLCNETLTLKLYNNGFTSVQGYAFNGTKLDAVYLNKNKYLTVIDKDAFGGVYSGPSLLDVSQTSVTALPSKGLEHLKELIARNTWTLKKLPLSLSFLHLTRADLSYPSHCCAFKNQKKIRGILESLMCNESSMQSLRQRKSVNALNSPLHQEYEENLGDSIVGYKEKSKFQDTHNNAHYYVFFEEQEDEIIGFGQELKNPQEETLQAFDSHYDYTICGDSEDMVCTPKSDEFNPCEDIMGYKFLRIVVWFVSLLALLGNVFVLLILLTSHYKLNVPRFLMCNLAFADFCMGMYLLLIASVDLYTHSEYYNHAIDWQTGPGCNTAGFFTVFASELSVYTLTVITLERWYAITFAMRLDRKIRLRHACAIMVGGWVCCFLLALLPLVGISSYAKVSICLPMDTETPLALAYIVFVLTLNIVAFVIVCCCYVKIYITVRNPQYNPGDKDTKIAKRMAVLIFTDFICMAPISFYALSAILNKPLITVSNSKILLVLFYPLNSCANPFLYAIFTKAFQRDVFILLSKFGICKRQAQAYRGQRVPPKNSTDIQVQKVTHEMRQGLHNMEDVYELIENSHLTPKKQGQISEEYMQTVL
Sequence of Estrogen receptor beta (Homo sapiens) (Q92731 whole entry, looked up): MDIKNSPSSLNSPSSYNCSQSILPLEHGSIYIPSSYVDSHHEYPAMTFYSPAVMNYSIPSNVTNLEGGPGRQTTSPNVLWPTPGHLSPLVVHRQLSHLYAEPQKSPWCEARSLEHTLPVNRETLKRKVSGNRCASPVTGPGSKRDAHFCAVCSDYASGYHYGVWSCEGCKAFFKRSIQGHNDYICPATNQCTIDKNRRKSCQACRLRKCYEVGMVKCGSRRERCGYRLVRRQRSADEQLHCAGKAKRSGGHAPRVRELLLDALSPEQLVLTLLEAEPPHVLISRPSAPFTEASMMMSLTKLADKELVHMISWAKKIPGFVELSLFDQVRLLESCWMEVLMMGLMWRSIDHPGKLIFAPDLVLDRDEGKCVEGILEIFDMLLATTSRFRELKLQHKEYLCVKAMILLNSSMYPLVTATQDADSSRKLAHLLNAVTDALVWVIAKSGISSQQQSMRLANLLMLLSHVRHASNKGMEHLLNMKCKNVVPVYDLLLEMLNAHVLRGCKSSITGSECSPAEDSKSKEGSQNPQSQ
Sequence of Androgen receptor (Homo sapiens) (P10275 whole entry, looked up): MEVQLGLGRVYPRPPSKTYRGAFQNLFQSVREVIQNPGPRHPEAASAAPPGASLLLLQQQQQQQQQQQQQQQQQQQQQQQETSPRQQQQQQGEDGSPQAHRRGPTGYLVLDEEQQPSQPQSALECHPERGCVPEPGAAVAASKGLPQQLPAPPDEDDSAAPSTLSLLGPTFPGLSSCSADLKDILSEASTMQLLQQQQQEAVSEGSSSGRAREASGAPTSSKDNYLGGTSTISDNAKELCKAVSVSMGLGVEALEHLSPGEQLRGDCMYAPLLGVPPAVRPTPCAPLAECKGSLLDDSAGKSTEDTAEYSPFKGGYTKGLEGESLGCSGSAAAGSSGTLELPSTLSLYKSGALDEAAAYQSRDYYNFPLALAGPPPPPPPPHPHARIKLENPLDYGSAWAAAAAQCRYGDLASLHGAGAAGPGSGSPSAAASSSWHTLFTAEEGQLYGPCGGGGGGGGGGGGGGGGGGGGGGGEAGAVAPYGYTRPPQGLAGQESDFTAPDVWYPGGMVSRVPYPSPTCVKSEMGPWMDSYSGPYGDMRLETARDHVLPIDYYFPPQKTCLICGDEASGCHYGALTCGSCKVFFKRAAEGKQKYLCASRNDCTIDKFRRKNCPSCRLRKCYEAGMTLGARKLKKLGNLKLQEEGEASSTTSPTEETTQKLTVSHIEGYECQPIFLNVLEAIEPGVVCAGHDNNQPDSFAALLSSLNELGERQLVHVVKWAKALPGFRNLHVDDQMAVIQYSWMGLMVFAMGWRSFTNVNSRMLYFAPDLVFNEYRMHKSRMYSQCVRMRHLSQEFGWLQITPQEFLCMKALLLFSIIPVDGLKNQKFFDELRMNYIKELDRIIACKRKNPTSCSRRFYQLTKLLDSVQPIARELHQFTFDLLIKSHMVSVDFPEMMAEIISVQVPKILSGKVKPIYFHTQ
Sequence of Estrogen receptor (Homo sapiens) (P03372 whole entry, looked up): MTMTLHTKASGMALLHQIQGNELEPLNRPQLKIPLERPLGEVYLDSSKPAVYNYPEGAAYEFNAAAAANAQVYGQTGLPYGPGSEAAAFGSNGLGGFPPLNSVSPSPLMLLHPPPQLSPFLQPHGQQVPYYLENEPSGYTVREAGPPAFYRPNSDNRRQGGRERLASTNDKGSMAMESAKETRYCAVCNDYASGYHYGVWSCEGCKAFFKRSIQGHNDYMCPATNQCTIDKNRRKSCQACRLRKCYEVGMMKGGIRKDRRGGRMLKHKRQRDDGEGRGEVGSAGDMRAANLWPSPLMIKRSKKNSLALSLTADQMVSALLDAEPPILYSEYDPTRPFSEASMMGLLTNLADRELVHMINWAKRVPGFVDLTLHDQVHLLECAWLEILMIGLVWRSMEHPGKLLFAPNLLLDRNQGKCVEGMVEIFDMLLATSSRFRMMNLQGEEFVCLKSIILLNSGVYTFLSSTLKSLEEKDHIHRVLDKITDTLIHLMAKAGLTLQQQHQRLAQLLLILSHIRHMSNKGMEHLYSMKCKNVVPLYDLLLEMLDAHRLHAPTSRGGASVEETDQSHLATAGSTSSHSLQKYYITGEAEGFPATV

SMILES	Potency [1]	Potency [2]	Potency [3]	Potency [4]	Potency [5]	Potency [6]	Potency [7]	Potency [8]	Potency [9]	Potency [10]	Potency [11]	outcome [12]	Potency [13]	Potency [14]	Potency [15]	Potency [16]	Potency [17]	Potency [18]	Potency [19]
CN(C)[C@@H]1C(=O)C(C(N)=O)=C(O)[C@@]2(O)C(=O)C3=C(O)c4c(O)ccc(Cl)c4[C@@H](O)[C@H]3C[C@@H]12	inactive	inactive	inactive	inactive	inactive	inactive	inactive	inactive	inactive	inactive	inactive	inactive	inactive						
O=C(Nc1ccc(Oc2ccc(Cl)cc2)c(Cl)c1)c1cc(I)cc(I)c1O	inactive	inactive	inactive	inactive	inactive	inactive	29.8 µM (active)			11.9 µM (active)		inactive	inactive	inactive					
CCC1=C[C@@H]2CN(C1)Cc1c([nH]c3ccccc13)[C@@](C(=O)OC)(c1cc3c(cc1OC)N(C)[C@H]1[C@@](O)(C(=O)OC)[C@H](OC(C)=O)[C@]4(CC)C=CCN5CC[C@]31[C@@H]54)C2	inactive	inactive	inactive	inactive		inactive	0.0042 µM (active)				inactive			11.9 µM (active)	21.1 µM (active)	inactive			
CC(C)n1nc(-c2cc3cc(O)ccc3[nH]2)c2c(N)ncnc21	inactive	inactive	inactive	inactive	0.944 µM (active)	inactive	1.5 µM (active)			0.211 µM (active)		inactive	inactive	0.841 µM (active)	0.376 µM (active)	inactive			
CCCCCCCCCCCCCCCS(=O)(=O)Oc1ccccc1	inactive		inactive	inactive	inactive	inactive	inactive	inactive	inactive	inactive	inactive		inactive	inactive	inactive	inactive	inactive		
CCOc1ccc2nc3cc(N)ccc3c(N)c2c1	inactive	inactive	inactive	inactive		inactive			inactive						inactive	inactive			
CCCCCCCCCCCCCCCCCC[N+](C)(C)Cc1ccccc1	49 µM (active)		inactive	61.7 µM (active)	30.9 µM (active)	inactive	0.155 µM (active)		55 µM (active)	24.6 µM (active)	27.6 µM (active)	inactive	inactive	24.6 µM (active)	55 µM (active)	inactive		17.4 µM (active)	
CCCCCCCCCCn1cc[n+](CCCCCCCCCC)c1C	30.7 µM (active)		inactive		30.7 µM (active)	inactive	0.077 µM (active)		24.4 µM (active)	30.7 µM (active)	27.3 µM (active)	inactive	54.5 µM (active)	27.3 µM (active)	3.86 µM (active)	inactive			
O=C1C=CC(=O)N1	49.8 µM (active)		inactive		7.04 µM (active)	inactive	1.58 µM (active)		49.8 µM (active)	55.9 µM (active)	28 µM (active)	inactive		5.59 µM (active)	55.9 µM (active)	inactive	28 µM (active)		8.86 µM (active)
O=c1cccccc1O	inactive		inactive	inactive	62.3 µM (active)	inactive	24.8 µM (active)	inactive	inactive				inactive	55.5 µM (active)	inactive	inactive	inactive		
Clc1ccccc1C(c1ccccc1)(c1ccccc1)n1ccnc1	43.3 µM (active) and inactive		inactive	inactive	13.7 µM (active)	inactive	13.3 µM (active)	inactive	30.6 µM (active) and inactive	17.2 µM (active)	15.4 µM (active)	inactive	54.5 µM (active)	13.7 µM (active)	24.3 µM (active) and inactive	inactive	8.41 µM (active)		
COc1c(C)c2c(c(O)c1C/C=C(\C)CCC(=O)O)C(=O)OC2	inactive	inactive	inactive	inactive	inactive	inactive	inactive	inactive	inactive	0.133 µM (active)				inactive	inactive	inactive			
Cc1cc(O)c(C(C)(C)C)cc1Sc1cc(C(C)(C)C)c(O)cc1C	43.2 µM (active)		inactive		19.3 µM (active)	inactive	9.67 µM (active)		30.6 µM (active)	19.3 µM (active)	24.3 µM (active)	inactive		19.3 µM (active)	30.6 µM (active)	inactive			inactive
O=C(O)c1c(Cl)cccc1Cl	inactive		inactive	inactive	inactive	inactive	inactive	inactive	inactive			inactive	inactive	inactive			inactive		
OCCCCCCCCCCCCBr	inactive		inactive	inactive	inactive	inactive		inactive	inactive	inactive	inactive	inactive	inactive	inactive			55.3 µM (active)		
